# This is a sample that favours compounds with a hit; in the whole collection about 12% have one here.
# Pf growth 96h: Primary qHTS for delayed death inhibitors of the malarial parasite plastid, 96 hour incubation; P. falciparum luciferase reporter growth, 96 h; Potency, µM (titrated, usually from 28.7 µM), for the others: at the top dose activity change, negative = inhibition, usual class: inhibitors; hit rate 6.9% among 320,000; AID 504834, 2011; also: potency is read from the fitted curve at half-maximal effect; % is scaled to controls: 0 for no effect and ±100 for the full control effect
#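 Parasite growth measured via integrated firefly luciferase reporter in P. falciparum. Infected erythrocytes at 2% hematocrit, 0.05% parasitemia final were treated 96 hours at 37 C under 5% CO2, and luminescence was read.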
# AmpC inh no detg: qHTS Inhibitors of AmpC Beta-Lactamase (assay without detergent). P00811. AmpC nitrocefin hydrolysis, absorbance 480 nm, 0.0001% Triton. Potency, µM (top dose mostly 57.1 µM), for inactives: at the highest dose activity change, negative = inhibition, usual class: inhibitors. hit rate 0.52% among 330,000. AID 485341, 2010;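 also: potency is read from the fitted curve at half-maximal effect; plate controls were no compound for no effect and no enzyme for full effect; nearly all actives have a fitted effect of over 20% in size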
# Target sequence (P00811 whole entry, looked up): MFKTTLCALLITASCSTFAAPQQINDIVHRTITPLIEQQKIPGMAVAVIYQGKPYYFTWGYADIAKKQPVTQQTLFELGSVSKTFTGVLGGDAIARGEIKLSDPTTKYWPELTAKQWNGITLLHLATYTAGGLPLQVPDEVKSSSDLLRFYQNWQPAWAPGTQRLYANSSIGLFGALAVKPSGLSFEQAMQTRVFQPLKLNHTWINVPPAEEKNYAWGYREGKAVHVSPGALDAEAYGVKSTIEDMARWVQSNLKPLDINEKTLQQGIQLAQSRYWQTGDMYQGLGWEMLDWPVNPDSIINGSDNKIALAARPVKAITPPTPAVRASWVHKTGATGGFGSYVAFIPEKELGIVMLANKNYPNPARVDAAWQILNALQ
#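 20 mM phosphate pH 7.0 + 0.01% (detergent screen) or 0.0001% Triton X-100; 5.3 nM AmpC reagent; cpd preinc 15 min RT; nitrocefin (800 uM stock) to start; A480 q20 s × 4 min; Activity was normalised to no-enzyme and no-compound control wells.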
# SARS PLpro yeast-1: qHTS of Yeast-based Assay for SARS-CoV PLP. S. cerevisiae expressing SARS-CoV PLpro, growth rescue. hit rate 0.19% among 330,000. Potency, µM (doses to about 32.9 µM), without a hit: top-dose activity, positive = growth rescue, usual class: activators. AID 485353, 2010; calls by dose curve; also: potency is read from the fitted curve at half-maximal effect; 0% is about no effect; nearly all actives have a fitted effect of over 55% in size
# AmpC inh detg: qHTS Inhibitors of AmpC Beta-Lactamase (assay with detergent) | P00811 | AmpC hydrolysis of nitrocefin, absorbance 480 nm, 0.01% Triton | Potency, µM (doses to about 114 µM), for inactives: at the highest dose activity change, negative = inhibition, most hits filed as inhibitors | hit rate 0.041% among 370,000 | AID 485294, 2010;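 also: potency is read from the fitted curve at half-maximal effect; 0% = no-compound wells and -100% = no-enzyme wells; nearly all actives have a fitted effect of over 25% in size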
#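 20 mM phosphate pH 7.0 + 0.01% (detergent screen) or 0.0001% Triton X-100; 5.3 nM AmpC reagent; cpd preinc 15 min RT; nitrocefin (800 uM stock) to start; A480 q20 s × 4 min; Activity was normalised to no-enzyme and no-compound control wells.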
# Sm TGR block: qHTS Assay for the Inhibitors of Schistosoma Mansoni Peroxiredoxins; Schistosoma mansoni thioredoxin glutathione reductase (TGR), Q962Y6; purified TGR, DTNB reduction, TNB absorbance 405 nm; Potency, µM (series often up to 114 µM), for the others: top-dose activity change, negative = inhibition, actives largely listed as inhibitors; hit rate 3% among 360,000; also: potency is read from the fitted curve at half-maximal effect; % is scaled to controls: 0 for no effect and ±100 for the full control effect; nearly all actives have a fitted effect of over 60% in size
#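 First, TGR (20 nM dispensed) and NADPH were mixed with compound. Second, a 15 min room-temperature incubation followed. Third, further NADPH and then DTNB were added to start the reaction. Finally, TNB absorbance was monitored kinetically.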
# Pf growth 48h: Primary qHTS for delayed death inhibitors of the malarial parasite plastid, 48 hour incubation. Potency, µM (series often up to 28.7 µM), without a hit: at the highest dose activity change, negative = inhibition, most hits filed as inhibitors. AID 504832, 2011. P. falciparum luciferase growth in erythrocytes, 48 h. hit rate 5.9% among 310,000; also: potency is read from the fitted curve at half-maximal effect; % is scaled to controls: 0 for no effect and ±100 for the full control effect
#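 Read-out is firefly luciferase luminescence from an integrated reporter in P. falciparum, so falling signal marks reduced parasite growth. Infected erythrocytes were at 2% hematocrit and 0.1% parasitemia (final) in Albumax-supplemented RPMI 1640.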
# SARS PLpro yeast-2: qHTS of Yeast-based Assay for SARS-CoV PLP: Hit Validation. shares compounds with SARS PLpro yeast-1. yeast expressing SARS-CoV PLpro, growth phenotype rescue. calls only. hit rate 19% among 1,000; call rule not given here
# Starred values were filed as active, the others as inactive; i = inactive; ? = inconclusive; nt = no result shown; + = active, no number; ! = not active in a repeat. Unless noted, calls follow the shape of the dose curve; as a rule, active = well fitted curve in the direction sought with a large enough effect; inconclusive = small, poorly fitted or top-dose-only effect, or another doubt; inactive = no such curve, though single readings can be large; an effect the other way counts as inactive or inconclusive.
SMILES,Pf growth 96h,AmpC inh no detg,SARS PLpro yeast-1,AmpC inh detg,Sm TGR block,Pf growth 48h,SARS PLpro yeast-2
Cc1ccc(CNC(=O)c2cc(-c3ccc(C)cc3)nc3n[nH]c(-c4cccc([N+](=O)[O-])c4)c23)cc1,nt,nt,nt,6%,2%,nt,nt
CCOC(=O)C1=C(CNCc2ccc(C)cc2)NC(=O)NC1c1cc(C)ccc1C (centres undefined),3.3µM*,22%,?,?,-1%,nt,i
O=C(/C=C/c1cccc([N+](=O)[O-])c1)OCC1CCCO1 (centres undefined),5%,-3%,4%,?,-1%,0%,nt
CC1CCN(C(=O)c2[nH]cnc2C(=O)NC2CCN(C(=O)OC(C)(C)C)CC2)CC1,?,63%,-5%,-5%,-4%,?,nt
CCC1CCCCN1S(=O)(=O)c1ccc(C(=O)Nc2nnc(-c3cccs3)o2)cc1 (centres undefined),42%,-23%,11µM*,-9%,7%,10µM*,+
CC(=O)N(C)Cc1ccc(C(=O)CCl)cc1,-34%,-9%,7.9µM*,0%,11µM*,11%,+
CCN1CCc2c(sc(NC(=O)Nc3ccc(Cl)c(Cl)c3)c2C(N)=O)C1,27%,46%,?,-6%,-10%,12µM*,i
COc1ccc(N2CCN(C(=O)CCCC3=NS(=O)(=O)c4ccccc4N3)CC2)cc1,?,-1%,5%,2%,-21%,?,nt
O=C(Cc1ccccc1[N+](=O)[O-])NCc1ccc(Cl)cc1Cl,-2%,-8%,?,0%,-4%,122%,i
CN1/C(=C\C(=S)NC(=O)c2ccccc2Cl)C(C)(C)c2ccccc21,?,-34%,?,-1%,-3%,?,+
COc1ccc(C2Nc3ccccc3C(=O)N2O)cc1CN1CCOCC1 (centres undefined),21%,-11%,22µM*,-1%,-24%,7%,i
Cc1cc(C(=O)OCC(=O)N2CC(=O)Nc3ccccc32)c(C)n1-c1ccc(F)cc1,2.6µM*,-12%,4µM*,-18%,-1%,4.7µM*,?
CCCN1CCN(C(=O)c2noc3c2COc2ccc(C)cc2-3)CC1,168%,103%,?,-15%,5µM*,50%,i
CSc1cccc(Nc2nc3c(S(=O)(=O)c4ccccc4)nnn3c3ccc(Cl)cc23)c1,nt,nt,nt,4%,0%,nt,nt
O=C(c1ccccc1)c1ccc2nc(N3CCN(c4ccccc4)CC3)c3nncn3c2c1,nt,nt,nt,-2%,0%,nt,nt
CCCN1C(=O)SC(CC(=O)Nc2ccccc2C)C1=O (centres undefined),-15%,-15%,?,-5%,-35%,19%,i
Cc1ccccc1NCc1ccc(O)c2ncccc12,-13%,-18%,?,1%,0%,?,+
O=C(COc1cc2oc(=O)c3c(c2cc1Cl)CCC3)N1C[C@H]2C[C@@H](C1)c1cccc(=O)n1C2,?,39%,-4%,-5%,4%,?,nt
C=CCNC(=O)/C(C#N)=C/c1cn(-c2ccccc2)nc1-c1cccs1,-30%,-16%,-15%,6%,3%,-22%,nt
COc1ccc(-c2cc(N3C(=O)Nc4ccccc4N3O)n[nH]2)cc1,?,3%,11µM*,1%,7%,43%,i
CCOC(=O)c1c(C)oc2ncnc(Nc3cc(C)cc(C)c3)c12,nt,nt,nt,19%,2%,nt,nt
Cc1ccc(NC(=O)COC(=O)C2CCC2)cc1S(=O)(=O)N1CCCCC1,?,-30%,-5%,-9%,1%,8%,nt
